Screens as filed in PubChem BioAssay.
A selection: hits, their analogues and other compounds. The true share with any hit is near 1.5%.
MbtI inh: blocks the Mycobacterium tuberculosis siderophore enzyme MbtI | P9WFX0 | purified MbtI enzyme, fluorescence intensity read-out | inhibition, % (test concentration not listed) | 100,000 compounds, 0.89% hits; in the data active = inhibition mostly above about 56%, no sharp cut-off; inactive = mostly below about 77%
AID504770: growth inhibitors of E. coli YBA685 in a screen for V. cholerae RctB (chromosome II replication) inhibitors. 130,000 compounds, 0.27% hits. z-score (concentration not given with the values). E. coli YBA685 rctB-dependent plasmid, OD600 growth, 3 h; stronger effect = lower value. AID 504770; in the data active = z-score below about -2, passing the limit was not always enough
MenB inh: blocks the Mycobacterium tuberculosis MenB enzyme | P9WNP5 | 100,000 compounds, 0.43% hits | inhibition, % (concentration not given with the values) | MenB enzyme assay, absorbance read-out; in the data active = inhibition above about 21%, passing the limit was not always enough
Target sequence (P9WNP5 whole entry, looked up): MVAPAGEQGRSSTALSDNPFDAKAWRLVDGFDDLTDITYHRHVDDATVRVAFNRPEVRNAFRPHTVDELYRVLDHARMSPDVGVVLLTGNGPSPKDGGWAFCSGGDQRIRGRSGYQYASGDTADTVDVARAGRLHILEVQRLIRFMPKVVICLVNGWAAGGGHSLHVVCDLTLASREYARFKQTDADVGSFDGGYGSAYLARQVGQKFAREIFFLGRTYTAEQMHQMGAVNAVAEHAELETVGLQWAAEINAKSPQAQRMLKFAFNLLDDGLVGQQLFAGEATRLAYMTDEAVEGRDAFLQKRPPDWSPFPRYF
Polio RdRp inh: inhibitors of poliovirus RNA polymerase binding and polymerization; P03300; poliovirus polymerase elongation, fluorescence polarization; stronger effect = lower value; % elongation, % (compound at 16.7 µg/mL); 150,000 compounds, 0.66% hits; AID 588519; in the data active = % elongation below about 90%
Active calls of the source: *; ! = not confirmed by another sample.

What do the screens show for `CC1=CC(=NC(=O)c2ccco2)C(C)=CC1=O`?
MbtI inh: 100*; AID504770: 0.4; MenB inh: -16; Polio RdRp inh: 102

Results for C#CC(=O)OCC(=O)Nc1ccc(C)c(C)c1 ?
MbtI inh: 66*; AID504770: 0.4; MenB inh: -25; Polio RdRp inh: 89*

How did Cc1ccc(N2NC(=O)CC2=O)cc1C do in these assays?
AID504770: -0.45; MenB inh: 13; Polio RdRp inh: 92

How did CC1(C)CC(=O)c2c(nn(-c3ccccc3)c2N)C1 do in these assays?
MbtI inh: -8; AID504770: -1.2; MenB inh: -2; Polio RdRp inh: 99

How did CN1CCN(NC(=O)COc2ccc(Br)cc2Cl)CC1 do in these assays?
MbtI inh: -9; AID504770: -0.45; MenB inh: 8; Polio RdRp inh: 100

What do the screens show for `CC1CC(C)CN(CCC(=O)Nc2ccccc2F)C1` (centres undefined)?
MbtI inh: 12; AID504770: 0.2; MenB inh: -52; Polio RdRp inh: 100

How did Cc1cc(CNCCCN2CCCCC2C)c(C)n1-c1ccnn1C(C)C (centres undefined) do in these assays?
MbtI inh: -12; AID504770: -0.35; MenB inh: -7; Polio RdRp inh: 98

How did N#CC1=C2SCN(C3CCCCC3)CN2C(=O)CC1c1c(F)cccc1Cl (centres undefined) do in these assays?
Polio RdRp inh: 69*

How did Oc1ccc(C(=S)N2CCCCCC2)cc1 do in these assays?
MbtI inh: 84*; AID504770: 0.35; MenB inh: -24; Polio RdRp inh: 97

Results for N#CC1=C2SCN(C3CCCCC3)CN2C(=O)CC1c1ccc(F)cc1 (centres undefined) ?
Polio RdRp inh: 84*

What do the screens show for `CC(=O)N1CCCCC1c1cccnc1.O=[N+]([O-])O.[Ag]` (centres undefined)?
AID504770: -5.5*; MenB inh: -36; Polio RdRp inh: 60*

What do the screens show for `CCN1C2=C(C#N)C(=O)CCCN2C(=O)c2ccccc21`?
MbtI inh: 15; AID504770: -0.35; MenB inh: -26; Polio RdRp inh: 103

How did Cc1ccccc1N=C1Nc2ccc3ccccc3c2C1=O do in these assays?
MbtI inh: -3; AID504770: -0.5; MenB inh: -31; Polio RdRp inh: 102

What do the screens show for `COC(=O)c1c(NC(=O)COc2ccc(C(C)C)cc2)sc2c1CCCC2`?
Polio RdRp inh: 104

How did S=c1[nH]nc(CNc2cccc(Cl)c2)o1 do in these assays?
MbtI inh: 84*; AID504770: -1.5; MenB inh: -26; Polio RdRp inh: 100

Results for CN(C)S(=O)(=O)c1cccc(C(=O)N=C=S)c1 ?
MbtI inh: 96*; AID504770: -0.25; MenB inh: -67; Polio RdRp inh: 70*

What do the screens show for `Cc1ccc(-n2[nH]c(=O)c(N=O)c2O)cc1C`?
MbtI inh: 17; AID504770: -0.3; MenB inh: -28; Polio RdRp inh: 78*

How did Cc1ccc(C)c(C(=O)NCC(C)C)c1 do in these assays?
MbtI inh: -18; AID504770: -0.35; MenB inh: -2; Polio RdRp inh: 101

Results for FC1(F)C2C3CC4C5C3C1C5C(F)(F)C42 (centres undefined) ?
MbtI inh: 14; AID504770: 1.4; MenB inh: 7; Polio RdRp inh: 100

What do the screens show for `O=C(CN1CCCC1)Nc1cc(C(F)(F)F)cc(C(F)(F)F)c1`?
AID504770: -0.1

Results for O=C(CC1C(=O)Sc2[nH]c(=O)sc21)c1ccc(F)cc1 (centres undefined) ?
MbtI inh: 85*; AID504770: -0.25; MenB inh: 59*; Polio RdRp inh: 55

Results for CCN1C(=O)N(c2ccccc2)P(=S)(N2CCCC2)c2cc3c(cc21)OCCO3 (centres undefined) ?
MbtI inh: 90*; AID504770: -0.25; MenB inh: -18; Polio RdRp inh: 87*

What do the screens show for `CNC1(C#N)CCC(C)CC1` (centres undefined)?
MbtI inh: -9; AID504770: -2.3*; MenB inh: -41; Polio RdRp inh: 103

How did Clc1ccc2c(N3CCN(c4ncccn4)CC3)ccnc2c1 do in these assays?
MbtI inh: -2; AID504770: 0.15; MenB inh: 1; Polio RdRp inh: 99

What do the screens show for `CCc1nc2ccc(NC(C)=O)cc2c(=O)n1Cc1ccccc1`?
MbtI inh: 4; AID504770: -0.3; MenB inh: -18; Polio RdRp inh: 104

Results for c1ccc(CN2CCN(Cc3ccccc3)CC2)cc1 ?
AID504770: 2.5

What do the screens show for `O=C(CCC(=O)c1ccc(F)cc1)c1ccc(F)cc1`?
MbtI inh: -13; AID504770: -0.25; MenB inh: 3; Polio RdRp inh: 105

What do the screens show for `O=C1CS/C(=N\c2nccs2)N1`?
MbtI inh: -1; AID504770: -2.8*; MenB inh: -28; Polio RdRp inh: 117
